Laboratory results from PubChem BioAssay AID1159580 (chemical genetic matrix, 2015).
Where “and” joins values, the source holds several entries; their conditions need not be identical. Equal entries are not always repeated. Out of some 5,500 compounds screened, about 2,000 (36%) were called active. Inconclusive results (about 18%) are left out. Rule as the data show it: active = normalized growth mostly below about 0.91 (no sharp cut-off); inconclusive = no clear call, values can overlap the other calls; inactive = mostly above about 0.92. The list shows a part of the results.

Assay: chemical genetic growth profiling, strain panel (AID 1159580);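 also: tested at 20 µM; growth read once vehicle control cultures reached saturation at 30 °C; 1 = growth at the plate median or of vehicle wells; lower values mean less growth of the strain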
Settings: S. cerevisiae deletion strains, growth OD

Measured: normalized growth

C[C@@H]1O[C@@H](O[C@H]2C[C@@H](O)[C@]3(CO)C4C(CC[C@]3(O)C2)[C@@]2(O)CC[C@H](C3=CC(=O)OC3)[C@@]2(C)C[C@H]4O)[C@H](O)[C@H](O)[C@H]1O (some centres not stated)
inactive: locus YAL021C, strain ccr4, hits give low values 1.01 | locus YAL026C, strain drs2, hits give low values 1.02 | locus YAL030W, strain snc1, hits give low values 1.03 | locus YBL061C, strain skt5, hits give low values 1.02 | locus YBR009C, strain hhf1, hits give low values 1.04 | locus YBR021W, strain FUR4, hits give low values 1.05 | locus YBR023C, strain chs3, hits give low values 1.03 | locus YBR171W, strain sec66, hits give low values 1.04 | locus YBR229C, strain ROT2, hits give low values 1.02 | locus YBR231C, strain swc5, hits give low values 1.01 | locus YBR279W, strain paf1, hits give low values 1.02 | locus YCL011C, strain gbp2, hits give low values 1.02 | locus YCL016C, strain dcc1, hits give low values 1.04 | locus YCL029C, strain bik1, hits give low values 0.99 | locus YCL061C, strain MRC1, hits give low values 1.01 | locus YCL069W, strain vba3, hits give low values 1.03 | locus YCR088W, strain abp1, hits give low values 1.02 | locus YDL005C, strain med2, hits give low values 1.02 | locus YDL035C, strain GPR1, hits give low values 1.05 | locus YDL040C, strain nat1, hits give low values 1.02 | locus YDL074C, strain BRE1, hits give low values 1.04 | locus YDL101C, strain DUN1, hits give low values 1.02 | locus YDL185W, strain tfp1, hits give low values 1 | locus YDL192W, strain arf1, hits give low values 0.994 | locus YDR001C, strain nth1, hits give low values 1.02 | locus YDR069C, strain doa4, hits give low values 0.997 | locus YDR101C, strain arx1, hits give low values 0.994 | locus YDR137W, strain rgp1, hits give low values 1.02 | locus YDR159W, strain sac3, hits give low values 1 | locus YDR162C, strain NBP2, hits give low values 1.03 | locus YDR195W, strain ref2 1.01 | locus YDR297W, strain sur2, hits give low values 1.02 | locus YDR318W, strain mcm21, hits give low values 0.998 | locus YDR334W, strain swr1, hits give low values 1.03 | locus YDR335W, strain msn5, hits give low values 1.03 | locus YDR388W, hits give low values 0.992 | locus YDR392W, strain spt3, hits give low values 0.981 | locus YDR502C, strain sam2, hits give low values 0.989 | locus YEL003W, strain gim4, hits give low values 1.03 | locus YEL037C, strain rad23, hits give low values 1.03 | locus YEL061C, strain CIN8 (second series), hits give low values 1.03 | locus YEL061C, strain CIN8, hits give low values 1.02 | locus YER015W, strain faa2, hits give low values 1.02 | locus YER016W, strain bim1, hits give low values 1.01 | locus YER110C, hits give low values 0.985 | locus YER111C, strain swi4, hits give low values 1.02 | locus YER155C, strain BEM2 (second series), hits give low values 1.01 | locus YER155C, strain BEM2, hits give low values 1.01 | locus YER167W, strain BCK2, hits give low values 1.03 | locus YFR010W, strain ubp6, hits give low values 1.03 | locus YGL078C, strain dbp3, hits give low values 0.992 | locus YGL086W, strain mad1, hits give low values 0.996 | locus YGL167C, strain pmr1, hits give low values 1.03 | locus YGL173C, strain kem1, hits give low values 1.02 | locus YGL227W, strain vid30, hits give low values 1.03 | locus YGL240W, strain doc1, hits give low values 0.997 | locus YGL248W, strain PDE1, hits give low values 1.02 | locus YGL253W, strain hxk2, hits give low values 1.01 | locus YGR135W, strain pre9, hits give low values 1.01 | locus YGR252W, strain gcn5, hits give low values 0.98 | locus YHR013C, strain ard1, hits give low values 1.04 | locus YHR027C, strain rpn1, hits give low values 1.02 | locus YHR030C, strain SLT2, hits give low values 1.02 | locus YHR079C, strain IRE1 (second series), hits give low values 0.987 | locus YHR079C, strain IRE1, hits give low values 1.02 | locus YHR094C, strain hxt1, hits give low values 0.983 | locus YHR129C, strain ARP1, hits give low values 1.02 | locus YHR142W, strain chs7, hits give low values 1.04 | locus YHR200W, strain rpn10, hits give low values 0.999 | locus YIL066C, strain RNR3, hits give low values 1.05 | locus YIL073C, strain SPO22, hits give low values 0.981 | locus YIL125W, strain kgd1, hits give low values 0.994 | locus YIR030C, strain dcg1, hits give low values 0.991 | locus YJL092W, strain hpr5, hits give low values 1.02 | locus YJL095W, strain BCK1 (second series), hits give low values 1.05 | locus YJL095W, strain BCK1, hits give low values 1.03 and 1.01 | locus YJL115W, strain asf1, hits give low values 1.03 | locus YJL129C, strain trk1, hits give low values 1.04 | locus YJL134W, strain LCB3, hits give low values 1.01 | locus YJL154C, strain vps35, hits give low values 1.02 | locus YJL164C, strain tpk1, hits give low values 1.02 | locus YJL166W, strain qcr8, hits give low values 1.01 | locus YJL168C, strain set2, hits give low values 0.987 | locus YJL187C, strain SWE1 (second series), hits give low values 1.03 | locus YJL187C, strain SWE1, hits give low values 1.02 | locus YJR043C, strain POL32, hits give low values 1.05 | locus YJR066W, strain TOR1, hits give low values 0.989
